12-LOX inh – blocks human arachidonate 12S-lipoxygenase; Potency, µM (highest dose often 108 µM), inactives show top-dose activity change, negative = inhibition, most hits filed as inhibitors; 1.1% of 580,000 active; P18054; purified 12hLO, xylenol orange hydroperoxide absorbance; further: on the % scale 0 is the no-effect control and ±100 the full control effect
Target sequence (P18054 whole entry, looked up): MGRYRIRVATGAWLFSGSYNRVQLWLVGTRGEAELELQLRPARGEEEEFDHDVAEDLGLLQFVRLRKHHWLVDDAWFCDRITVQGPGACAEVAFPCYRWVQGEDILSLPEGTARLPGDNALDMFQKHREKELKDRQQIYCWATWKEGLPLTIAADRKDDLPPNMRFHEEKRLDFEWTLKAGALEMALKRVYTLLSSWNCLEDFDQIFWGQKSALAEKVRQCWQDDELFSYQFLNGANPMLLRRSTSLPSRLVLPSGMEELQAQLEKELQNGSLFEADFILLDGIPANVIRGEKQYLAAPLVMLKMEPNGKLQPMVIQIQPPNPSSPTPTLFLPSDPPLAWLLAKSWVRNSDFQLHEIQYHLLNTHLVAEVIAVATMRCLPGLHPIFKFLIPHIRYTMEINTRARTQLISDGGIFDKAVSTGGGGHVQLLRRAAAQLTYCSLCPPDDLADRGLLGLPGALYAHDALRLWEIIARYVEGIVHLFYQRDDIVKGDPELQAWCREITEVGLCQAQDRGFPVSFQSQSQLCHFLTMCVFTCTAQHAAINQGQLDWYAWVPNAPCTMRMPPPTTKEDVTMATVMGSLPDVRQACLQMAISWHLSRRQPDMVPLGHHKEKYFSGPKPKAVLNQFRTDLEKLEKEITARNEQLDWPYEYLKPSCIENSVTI
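Hydroperoxide product was detected by ferrous iron/xylenol orange as the 573 to 405 nm absorbance ratio. Arachidonic acid at 40 uM (final) was turned over for 30 min at room temperature by 150 nM human 12hLO, pH 7.0 Hepes buffer, after 15 min compound preincubation.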
gsp ag – gsp mutant agonism; gsp mutant cells, cAMP HTRF, 30 min; Potency, µM (highest dose often 76.9 µM), for the others: top-dose activation (cAMP increase), most hits filed as activators; 0.13% of 340,000 active; AID 624287; active means well fitted activation curve with a large enough effect; inconclusive means small, poorly fitted or top-dose-only effect, or another doubt; inactive means no such curve, though single readings can be large or run the other way; cell line not stated here;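 further: phosphodiesterase inhibitor Ro 20-1724 added with compounds to block cAMP breakdown; nearly all actives have a fitted effect of over 60% in size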
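Cells in DMEM/10% FBS with G418 were pretreated with compounds in DMSO plus […] (300 uM stock) for 30 min at 37C. cAMP was measured by HTRF (cAMP-d2 plus anti-cAMP antibody-K) after 30 min at room temperature.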
gsp antagonist – antagonizes gsp, the McCune-Albright syndrome mutation; gsp-mutant cells, cAMP HTRF, 30 min; Potency, µM (titrated, usually from 76.9 µM), for the others: at the top dose activity change, negative = inhibition, most hits filed as inhibitors; 0.4% of 340,000 active; calls by dose curve; cell line not stated here;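 further: intracellular cAMP measured with PDE inhibitor Ro 20-1724 present during compound exposure; on the % scale 0 is the no-effect control and ±100 the full control effect; nearly all actives have a fitted effect of over 65% in size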
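HTRF cAMP measurement after 30 min RT detection following 30 min, 37C compound treatment alongside […] (added as 300 uM solution) in G418-selected cells seeded at 2000/well and grown 16–24 h.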
Mito fusion act – blocks mitochondrial division or promotes mitochondrial fusion; S. cerevisiae fusion-defective mutant growth rescue, CellTiterGlo 48 h; Potency, µM (titrated, usually from 46.1 µM), for inactives: at the highest dose growth rescue (activation), usual class: activators; 0.23% of 320,000 active; AID 485298; further: % of control where 0% means no effect; nearly all actives have a fitted effect of over 45% in size
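S. cerevisiae fusion-defective temperature-sensitive mutants (e.g. fzo1-1, mgm1-5) grown 48 h at 37C in YPEG (ethanol/glycerol non-fermentable) medium with 23 nl compound per well; growth rescue read as CellTiterGlo luminescence.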
FUS suppressor – FUS proteinopathy suppression in yeast. S. cerevisiae FUS-expressing, growth rescue, OD600, 24 h. Potency, µM (highest dose often 76.6 µM), most hits filed as activators. 0.24% of 390,000 active;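 further: plate controls were DMSO vehicle for no effect and reference control for full effect; nearly all actives have a fitted effect of over 55% in size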
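Yeast FUS proteinopathy model; galactose-induced FUS (2%), starting OD 0.005. Cpds in dilution series, 24hr, 30C, 99% humidity. Abs 600 nm growth. Pos ctrl CP55940 (top 92uM final); neg ctrl DMSO.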
* hit, by the source's call; i = inactive; ? = inconclusive; / = no result shown; ! = not confirmed by another sample; [ ] = another dose, or the depositor's remark. Shown are actives, neighbours in structure and some others; about 1.6% of the full set was active somewhere. Unless noted, the call rests on the fitted dose curve; in most records, active means well fitted curve in the direction sought with a large enough effect; inconclusive means small, poorly fitted or top-dose-only effect, or another doubt; inactive means no such curve, though single readings can be large; an effect the other way counts as inactive or inconclusive. Potency means the concentration at half of the fitted maximal effect.

SMILES | 12-LOX inh | gsp ag | gsp antagonist | Mito fusion act | FUS suppressor
COc1cccc2cc(C(=O)Nc3ccc(F)cc3)c(=Nc3ccc(C(=O)O)cc3)oc12 | ? | -24% | 11µM* | 7% | i
COc1ccc(C2c3ccsc3CCN2C(=O)NC(C)(C)C)cc1 (configuration not stated) | ? | 0% | 32µM* | 4% | i
CNC(=O)C1(N2CCC[C@H]2C(=O)N2CC[C@@H](O)C2)CCCCC1 | 10%[176 µM] | / | / | / | /
O=C(COc1ccccc1)Nc1ccc(-c2nnc3n2CCCC3)cc1 | 28µM* | / | / | / | /
Cc1ccc(C(C)NC(=O)c2cccs2)cc1 (configuration not stated) | 10µM* | 1% | 5% | / | i
O=C(O)c1ccc(/C=N/n2cc(-c3ccccc3)[nH]c2=S)cc1 | 45µM* | -25% | -1% | 12% | i
COc1cccc2c(Nc3ccc(C)cc3)cc(C)nc12 | 0% | / | / | / | /
COc1ccc(OC)c(NC(=O)Nc2ccc(O)c3ccccc23)c1 | ? | -4%[15.4 µM] | -16% | / | 28µM*
O=C(COC(=O)Cc1cccs1)Nc1ccccc1 | 14% | 9% | 2% | -2% | i
Nc1c(C(=O)O)sc2nc(-c3ccccc3)c3c(c12)CCCC3 | ? | ? | -4% | 3% | i
CC(C)c1ccc(C(O)P(=O)(OC2CCCCC2)OC2CCCCC2)cc1 (configuration not stated) | ? | -1% | -2% | 13µM* | i
COc1ccc([C@@H]2[C@@H]3C(=O)N(C(C)(C)C)C(=O)[C@@H]3[C@]3(Cc4ccccc4)C(=O)N(c4cccc(C)c4)C(=O)N23)cc1 | 9% | -2% | 4% | -5% | 28µM*
Cn1nc(C(=O)NN2C(=O)NC(C)(c3ccccc3)C2=O)c2ccccc2c1=O (configuration not stated) | -6% | / | / | / | /
Cc1ccc(S(=O)(=O)N2CCc3ccccc3CC2)cc1 | 1% | -10% | -4% | / | i
CCc1c(-c2ccccc2)nc2sc3c(c2c1N)CCCC3 | ? | 6%[15.4 µM] | 35µM* | 0% | i
C/C(=N\NC(N)=S)c1ccc(-c2ccc(Br)cc2)cc1 | -15% | / | / | / | /
Cc1ccccc1-c1nccc(NCCN2CCOCC2)n1 | 40µM* | / | / | / | /
Cc1c(NS(=O)(=O)c2ccc3nc(COc4ccccc4Cl)[nH]c3c2)c(=O)n(-c2ccccc2)n1C | 3% | 3% | 6% | -2% | i
COCCNC(=O)C(C)[C@@H]1CC[C@@]2(C)CC[C@H](NC(=O)c3cccc(F)c3)[C@@H](C)[C@@H]2[C@H]1O (some centres not stated) | 2% | / | / | / | /
COc1ccc(Br)cc1Cn1nnc(C(=O)Nc2ccc3c(c2)OCCO3)c1N | 13% | ? | 1% | 10µM* | i
Cc1ccc(C(C)C)c(OCC(=O)NCC(c2cccs2)N2CCOCC2)c1 (configuration not stated) | -24% | -23%[15.4 µM] | 35µM* | 15% | i
O=C(Cc1ccc(N(Cc2cccc(F)c2)C(=O)c2ccco2)cc1)NCc1ccccc1 | 18% | / | / | / | /
CCOC(=O)N1CCN(CC(=O)c2ccc(O)cc2O)CC1 | -15% | 3% | 11µM* | 14% | i
CCCOc1ccc(/C=C2/C(=O)ON=C2C)cc1OCC | ? | ? | -12% | 5% | i
O=C(CC12CC3CC(CC(C3)C1)C2)Nc1ccc(C(=O)c2ccccc2)cc1 | 12% | / | / | / | /
SMILES | 12-LOX inh | gsp ag | gsp antagonist | Mito fusion act | FUS suppressor
COc1ccc2c(c1)cc(C(=O)Nc1ccccc1OC)n2C | -19% | / | / | / | /
C/C(CC(=O)Nc1cc(Cl)ccc1Cl)=N\NC(N)=S | ? | 14% | 5% | 1% | ?
COc1ccc(/C=C2\SC(=O)N(CCCC(=O)Nc3cc(Cl)ccc3C(=O)O)C2=O)cc1 | 35µM* | -23% | -17% | / | /
Cc1c(/C=C(/C#N)c2ccccn2)cc(C#N)n1C | 35µM* | / | / | / | /
Cc1cc(=O)n(CC(=O)NCc2ccccc2Br)c(N2CCc3ccccc3C2)n1 | 6% | / | / | / | /
CC(=O)N1CCC(C(=O)Nc2nc(-c3ccc(Br)s3)cs2)CC1 | -38% | / | / | / | /
O=C(CSc1nc2ccccc2o1)Nc1nc2ccccc2s1 | 20% | 6% | 4% | -1% | i
Oc1ccc(Cl)c2cccnc12 | 4.5µM*! | 8% | 6% | / | /
O=C(/C=C1\NC2(CCCC2)Cc2ccccc21)N1CCOCC1 | ? | 16% | -11% | -2% | i
CCOC(=O)C1=C(C)OC(N)=C(C#N)C1c1ccc(C(F)(F)F)cc1 (configuration not stated) | 16µM* | / | / | / | /
COc1ncccc1CNC(=O)c1cnn(-c2ccc(F)cc2)c1-n1cccc1 | 22% | / | / | / | /
CN(CCCn1ccnc1-c1cnc[nH]1)c1ccccc1 | 113% | / | / | / | /
Oc1c(Br)cc(Br)cc1C=NCc1ccccc1 | ? | 12% | ? | -2% | i
O=c1c2cc(Cl)ccc2ncn1Cc1ncon1 | 13% | / | / | / | /
Cc1cccc(C)c1NC(=S)Nc1ccc(Cl)c(Cl)c1 | ? | 0% | -8% | -6% | i
CCOC(=O)c1ccccc1NC(=O)Nc1cn(CC(C)C)c(=O)c2ccccc12 | -7% | / | / | / | /
COc1ccc(NC(=O)CSc2nnc(Cc3cccs3)n2-c2ccc(C)cc2)cc1 | 1% | -46% | 32µM* | 4% | i
Cc1ccccc1C1CCCN1S(=O)(=O)c1cnn(C(F)F)c1C (configuration not stated) | 4% | / | / | / | /
COc1ccc(Br)cc1C[N+]1(C)CCCCC1 | 16µM* | / | / | / | /
C/C(=N/NC(N)=S)c1ccc(Br)s1 | 25µM* | 28% | 12% | 7% | i
CC(=NNc1ccccc1)C(C)=NNc1ccccc1 | 40µM* | -65% | 10% | / | /
Cc1ccc(SC2=C(Sc3ccc(C)cc3)C(=O)c3ccccc3C2=O)cc1 | ? | -28% | -12% | -13% | i

Assay outcomes from PubChem.
